Many of the other results were omitted from the sample, so hits are more common in it than they were.
14-3-3 PPI: alters human 14-3-3 gamma binding to Raf peptide; FP, 14-3-3gamma / TMR-pS259-Raf peptide binding; inhibition, % at 40 µM; 0.19% of 160,000 active; in the data active = inhibition above about 30%;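 note: 0% = protein plus tracer without compound and 100% = blank with tracer alone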
Target sequence (P61981 whole entry, looked up): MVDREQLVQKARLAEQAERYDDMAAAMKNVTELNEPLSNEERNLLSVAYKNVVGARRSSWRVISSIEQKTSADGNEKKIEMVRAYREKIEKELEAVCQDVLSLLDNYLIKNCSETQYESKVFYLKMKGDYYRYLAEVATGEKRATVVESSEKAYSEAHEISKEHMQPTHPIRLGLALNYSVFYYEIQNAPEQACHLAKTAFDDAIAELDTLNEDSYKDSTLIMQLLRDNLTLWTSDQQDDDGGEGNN
An asterisk follows results filed as active; + = active, no number; ! = not active in a repeat.

SMILES	14-3-3 PPI
COc1ccc(-n2nc3cc(C)c(NC(=O)c4ccc5c(c4)OCCO5)cc3n2)cc1	-6
Cc1ccc(S(=O)(=O)N2CCCC2C(=O)O)cc1 (stereo not given)	53*!
CCOC(=O)c1cnc2c(C#N)cnn2c1-c1ccccc1	0
Cc1ccc(C(=O)Oc2cccc(NC(=O)c3ccc(Br)cc3)c2)cc1S(=O)(=O)N1CCOCC1	-9
CN1CCc2c(sc(/N=C/c3cccs3)c2C(N)=O)C1	-37
COC(=O)c1ccc(OCC2c3cc(OC)c(OC)cc3CCN2C(=O)c2ccc3c(c2)OCO3)cc1 (stereo not given)	-1
Oc1ccccc1-c1nc(Nc2cccc(C(F)(F)F)c2)c2ccccc2n1	2
Cc1ccc(-c2nn(-c3ccccc3)cc2C=Nc2c(C)n(C)n(-c3ccccc3)c2=O)o1	-10
COc1cccc2c1C(=O)c1c(O)c3c(c(O)c1C2=O)C[C@@](O)(C(C)=O)C[C@@H]3O[C@H]1C[C@H](N)[C@H](O)[C@H](C)O1	-4
Clc1ccc(-n2cc(-c3ccccc3)c3c(NCc4ccccn4)ncnc32)cc1	-20
N#Cc1c(N=Cc2ccc([N+](=O)[O-])s2)sc2c1CCCC2	63*
O=C(CSc1ccc2c3c(cccc13)C(=O)c1ccccc1-2)Nc1ccccc1	-95
Clc1ccc2c(Nc3ccc4c(c3)OCCO4)c3c(nc2c1)CCCC3	-1
Cc1cccc(OCC(=O)Nc2cc3nn(-c4ccc(Cl)cc4)nc3cc2C)c1	-5
CCOC(=O)c1cnc2c(C#N)cnn2c1C	141*
CC(NC(=O)c1sc(=S)n(CCc2ccccc2)c1N)c1ccccc1 (stereo not given)	-15
COC(=O)C1=C(C)N(Cc2ccccc2)C(=O)C1	3
CC12CCC3C(CCC4CCCCC43C)C1CCC2N (stereo not given)	-7
O=C(O)Cn1c(-c2ccccc2)nc2ccccc21	-2
CS(=O)(=O)N(CC(=O)Nc1cccc2ccccc12)c1cc(C(F)(F)F)ccc1Cl	-55
CC1=C(C(=O)Nc2ccc(C)cn2)C(c2ccc3c(c2)OCO3)C2=C(CC(C)(C)CC2=O)N1 (stereo not given)	-5
CCc1ccc(NS(=O)(=O)c2ccc3[nH]cc(C(=O)NCc4ccccn4)c(=O)c3c2)cc1	172*
Oc1ccc(Cl)cc1N=Cc1ccc(OCc2ccccc2)cc1	-7
O=C1c2ccccc2-c2onc3ccc(Nc4ccccc4)c1c23	-232
CCc1ccccc1N(C)S(=O)(=O)c1ccc2[nH]cc(C(=O)NCCc3ccccc3)c(=O)c2c1	-2
SMILES	14-3-3 PPI
Cc1csc(NC(=O)CSc2nsc(SCC(=O)Nc3nc(C)cs3)c2C#N)n1	75*
CCCOc1ccc(OC(=O)c2cncc(Br)c2)cc1	6
Cc1nnc(C)n1N1C(=O)c2cccc3cccc(c23)C1=O	-6
O=C(CN1C(=O)c2ccc([N+](=O)[O-])cc2C1=O)Nc1ccc(Br)cc1C(=O)O	-2
OC(CNCc1ccccc1)C12CC3CC(CC(C3)C1)C2 (stereo not given)	3
CCCCSc1nnc2c(n1)OC1(CCCC1)Nc1ccccc1-2	117*
COc1ccc(C2CC(C(F)(F)F)n3ncc(C(=O)N4CCc5cc(OC)c(OC)cc5C4C)c3N2)cc1OC (stereo not given)	7
COC(=O)c1sc(NC(=O)c2c(-c3ccccc3Cl)noc2C)nc1C	1
CCCCCCSc1nnc2c(n1)OC(c1cccnc1)Nc1ccccc1-2 (stereo not given)	68*
CCOC(=O)c1c(NC(=O)c2ccccc2C)sc2c1CCC(C)C2 (stereo not given)	5
O=C(CCNC(=O)c1ccc(Br)o1)NCc1ccccn1	+!
CCN(C(=O)CN1C(=S)NC(C)(C)CC1C)c1ccc(C)c(C)c1 (stereo not given)	-5
COC(=O)C(C(=O)OC)c1cc(Br)c2noc3c2c1C(=O)c1ccccc1-3	-57
CCOC(=O)CSc1nc2ccccc2c2nc(-c3ccc([N+](=O)[O-])cc3)nn12	1
COc1ccc(/C(O)=C2\C(=O)C(=O)N(CCCn3ccnc3)C2c2ccccc2F)cc1 (stereo not given)	37*
CCCSc1nnc2c(n1)OC(c1ccccc1Cl)Nc1ccccc1-2 (stereo not given)	33*
O=C(O)CC(NC(=O)c1ccccc1F)c1ccccc1 (stereo not given)	-5
Brc1nc(Br)c(Br)c(Br)c1Br	11
O=C(NCc1cccs1)c1cc(S(=O)(=O)N2CCOCC2)ccc1F	-7
CC(=O)N1CCc2cc(S(=O)(=O)NC(C(=O)N3CCc4ccccc43)C(C)C)ccc21 (stereo not given)	-11
CC(=O)Nc1ccc(-c2csc(-c3c[nH]c4ccccc34)n2)cc1	3
O=C(CN(Cc1ccccc1)S(=O)(=O)c1ccc(Br)cc1)NCc1ccncc1	-2
COC(=O)c1ccc(C(=O)OC)c(NC(=O)c2ccc(OC)cc2OC)c1	-33
CC(N)C(=O)N1CCOCCOCCN(C(=O)C(C)N)CCOCCOCC1 (stereo not given)	+
CCOc1cc([N+](=O)[O-])cc(C=Nc2cccc(NC(=O)c3ccccc3)c2)c1O	-74
COc1ccc(CCNC(=O)C2(C)CCC(=O)N2Cc2ccccc2Cl)cc1OC (stereo not given)	-4
COc1ccc(-c2ccc3c(N)c(C(=O)c4ccc5c(c4)OCCO5)sc3n2)cc1	71*
CC(=O)c1ccc(NC(=O)c2cc3nc(-c4ccc(C)cc4)cc(C(F)(F)F)n3n2)cc1	-2

Source: PubChem BioAssay
